This note sets out measurements from PubChem BioAssay (NCATS).

Inconclusive results are not listed. The source made the active and inactive calls. The call rests on the fitted dose curve; in most records, active means well fitted inhibition curve with a large enough effect in the repeat runs; inconclusive means weak or mixed curves; inactive means no such curve, though single readings can be large or run the other way.
Potency means the concentration at half of the fitted maximal effect.

The target of this test is Cytochrome P450 2C9 (Homo sapiens) (UniProt P11712). The experiment in a line: Cytochrome P450 family 2 subfamily C member 9 (CYP2C9) small molecule antagonists: luciferase biochemical (cell-free) qHTS assay (AID 1645842). Further: nearly all actives have a fitted effect of over 55% in size. To be noted: P450-Glo CYP2C9 enzyme assay, luciferin luminescence; series mostly up to 57.4 µM. Summed up: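 P450-Glo CYP2C9 system: proluciferin substrate with enzyme in mix containing 0.4% BSA, 10 min at room temperature, then NADPH regeneration solution added and incubated 1 h at 37C. Detection reagent stopped reaction; luminescence read after 20 min as RLU.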
Sequence of Cytochrome P450 2C9 (Homo sapiens) (P11712 whole entry, looked up): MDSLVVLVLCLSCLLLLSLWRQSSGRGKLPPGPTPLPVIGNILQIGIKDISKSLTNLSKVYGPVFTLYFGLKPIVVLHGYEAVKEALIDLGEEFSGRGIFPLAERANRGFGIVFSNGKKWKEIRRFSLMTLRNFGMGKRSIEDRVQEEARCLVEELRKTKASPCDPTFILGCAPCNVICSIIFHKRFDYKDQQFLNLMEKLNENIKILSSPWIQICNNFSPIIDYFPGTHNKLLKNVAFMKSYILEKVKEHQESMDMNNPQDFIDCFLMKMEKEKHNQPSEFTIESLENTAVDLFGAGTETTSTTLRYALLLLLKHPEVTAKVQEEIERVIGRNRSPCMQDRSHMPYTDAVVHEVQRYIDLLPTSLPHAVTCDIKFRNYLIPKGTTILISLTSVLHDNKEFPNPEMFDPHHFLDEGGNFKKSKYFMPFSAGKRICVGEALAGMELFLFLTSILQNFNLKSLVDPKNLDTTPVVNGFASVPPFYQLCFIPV
On the technique in general: In qHTS, concentration-response curves come from the screen itself.
Turning to `C=CC(=O)N1CCN(C(=O)CNc2cc(-c3ccccc3Cl)c(Cl)cc2OC)CC1`, the Potency is 3.01 µM (active).

For the molecule `CCOC(=O)N1CCC(CN(Cc2ccc(Cl)cc2)Cc2ccc([N+](=O)[O-])s2)C1` (centres undefined), the Potency is 4.25 µM (active).

As for `COc1nc2ccc(Br)cc2cc1[C@@H](c1ccccc1)[C@@](O)(CCN(C)C)c1cccc2ccccc12`, the Potency is 3.79 µM (active).

Regarding `CCCCNc1ncc2c(-c3ccc(S(=O)(=O)N4CCOCC4)cc3)nn(C3CCC(O)CC3)c2n1` (centres undefined), the Potency was 9.52 µM (active).

In the case of `Cc1cc(C)c(-n2cc(C)c3c(Cl)nc(C)nc32)c(C)c1`, the Potency is 10.7 µM (active).

Turning to `CCn1c(-c2nonc2N)nc2c(C#CCO)ncc(OCCCN)c21`, the Potency result was “inactive”.

Take `Cc1c(C(=O)NCc2cccnc2)nn(-c2ccc(Cl)cc2Cl)c1-c1ccc(Cl)cc1`: the Potency is 5.35 µM (active).

`CC(F)(F)CN1CCOc2c(nn(-c3ccccc3Cl)c2-c2ccc(Cl)cc2)C1=O`: the Potency is 13.5 µM (active).

In the case of `O=C(NCCCc1ccccc1)C1CCC(CNS(=O)(=O)c2cccc3nsnc23)CC1` (centres undefined), the Potency was 9.52 µM (active).

`CCCC(=O)C1(c2ccccc2)CCN(C(=O)[C@@H](Cc2ccc(OC)cc2)NC(=O)[C@@H](N)Cc2cncn2C)CC1`: the Potency is 19 µM (active).

With `CC(C)c1cc(-c2ccc(F)c3ccccc23)nc(N)n1`, the Potency is 4.25 µM (active).

With `CN1CCN(C2=Nc3ccccc3Nc3ccc(OS(=O)(=O)C(F)(F)F)cc32)CC1`, the Potency is 10.7 µM (active).

Take `O=S1(=O)CCN(Cc2cc(NCC3CCOCC3)c3[nH]c(-c4ccccc4)cc3c2)CC1`: the Potency is 3.38 µM (active).

Consider `Cn1cc(-c2ccc3c(c2)CCN3C(=O)Cc2cccc(C(F)(F)F)c2)c2c(N)ncnc21`, for which the Potency was 12 µM (active).
